Measured potencies and affinities stand elsewhere. The source made the active and inactive calls. No rule for the calls is given here.
Molecular target: KSHV LANA C-terminal domain (residues 932-1162) binding to LBS DNA (UniProt O40947)
Assay: KSHV LANA DNA-binding disruption – biochemical, fluorescence polarization, cherry-picked samples, dose response (AID 504725)
Details: MBP-C-LANA / FAM-LBS DNA fluorescence polarization, percent change from plate compound-well median; series mostly up to 35 µM

Q: With CCN(CC(=O)Nc1ccc(OC)cc1)C(=O)c1cc([N+](=O)[O-])ccc1N1CCOCC1 as the compound, how does the outcome read?
A: inactive

Q: With COc1ccc(-c2csc(NC(=O)CSc3nc(C)nc4sc(C(=O)O)c(C)c34)n2)cc1 as the compound, how does the outcome read?
A: inactive

Q: Which outcome does the source give for CC(C)(C)OC(=O)N1CCC[C@H]1c1nnc(SCc2cccc(Cl)c2)o1 here?
A: inactive

Q: Cc1ccc(N=Nc2c(O)[nH]c3ccc(F)cc23)cc1 was tested. Which outcome did it give?
A: inactive

Q: Which outcome does the source give for CC(=O)OCCCn1c(C)[n+](C)c2cc(Cl)c(Cl)cc21 here?
A: inactive

Q: For CCCCN(C(=O)C(C)Oc1ccc(Br)cc1)c1c(N)n(CC(C)C)c(=O)[nH]c1=O (configuration not stated), which outcome is on record?
A: inactive

Q: CC(Sc1nc(-c2ccco2)nc2c1c(=O)n(C)c(=O)n2C)C(=O)O (configuration not stated) was tested. Which outcome did it give?
A: inactive

Q: CCCc1nnc(NC(=O)CCC(=O)NCc2ccc(OC)cc2)s1 was tested. Which outcome did it give?
A: inactive

Q: For Cc1noc(C)c1CSCC(=O)Nc1nc2c(F)cc(F)cc2s1, which outcome is on record?
A: inactive

Q: CCNC(=O)COC(=O)c1cccc(Br)c1 was tested. Which outcome did it give?
A: inactive

Q: How did the outcome turn out when COc1ccc(C2(CNC(=O)CCC(=O)O)CCCC2)cc1OC was run?
A: inactive

Q: How did the outcome turn out when COc1ccc(NC(=O)Cc2nnc(SCC(=O)Nc3nccs3)n2C)cc1 was run?
A: inactive

Q: O=C(O)C1C2C=CC(CC2)C1C(=O)O (configuration not stated) was tested. Which outcome did it give?
A: inactive

Q: Which outcome does the source give for CCN(CC)C(=O)C1c2ccccc2Oc2ccccc21 here?
A: inactive

Q: With Cc1nn(CC(=O)c2ccc(Br)s2)c(C)c1[N+](=O)[O-] as the compound, how does the outcome read?
A: inactive

Q: For COc1cccc(OC)c1C(=O)Nc1cc(C)on1, which outcome is on record?
A: inactive

Q: Which outcome does the source give for CC(C)=C[C@@H]1C[C@H](C)[C@H]2CC[C@H](C)c3c(O[C@@H]4O[C@@H](C)[C@@H](O)[C@@H](O)[C@@H]4O)c(O)c(C)c1c32 here?
A: inactive

Q: How did the outcome turn out when O=C(NCCCN1CCCC1=O)c1ccc2c(c1)ncn2C1CCCCC1 was run?
A: inactive

Q: CC(=O)N(C(C)=O)N1C(=O)c2cccc3c(N4CCOCC4)ccc(c23)C1=O was tested. Which outcome did it give?
A: inactive

Q: CCCCn1c(N)c(N(CCOC)C(=O)c2cc(C)oc2C)c(=O)[nH]c1=O was tested. Which outcome did it give?
A: inactive

Q: With NNc1nnc2c3cc(F)ccc3n(Cc3ccccc3)c2n1 as the compound, how does the outcome read?
A: inactive

Q: For COc1cccc(/C=N/NC(=O)C(=O)NCc2cccnc2)c1O, which outcome is on record?
A: inactive

Q: For COc1cccc(-c2cc(C(=O)N3CCN(S(=O)(=O)c4ccccc4)CC3)[nH]n2)c1, which outcome is on record?
A: inactive

Q: Which outcome does the source give for N#C/C(=C\c1ccc(-c2ccccc2[N+](=O)[O-])o1)C(N)=O here?
A: inactive

Q: Which outcome does the source give for O=C(CN1CCN(C(=O)CNC(=O)c2ccc3c(c2)OCO3)CC1)Nc1ccc(F)cc1 here?
A: inactive

Q: How did the outcome turn out when Cc1c(C)n(CCC(=O)O)c2ccccc12 was run?
A: inactive

Q: With COc1ccc(C(=O)OCC(=O)NC2CC2)cc1S(=O)(=O)Nc1ccc(C)cc1 as the compound, how does the outcome read?
A: inactive

Q: O=c1nc(N2CCOCC2)ccn1-c1nc(-c2ccccc2)sc1-c1ccccc1 was tested. Which outcome did it give?
A: inactive

Q: Which outcome does the source give for COC(=O)c1sc(C(F)(F)F)c(-c2ccccc2)c1S(=O)(=O)N1CCOCC1 here?
A: inactive

Q: How did the outcome turn out when COc1ccccc1CNC(=O)C(=O)NCC1CCCN1S(=O)(=O)c1cccs1 (configuration not stated) was run?
A: inactive

Q: With Cc1cc(-c2nnc(SCC(=O)Nc3ccccc3)n2C)no1 as the compound, how does the outcome read?
A: inactive

Q: Which outcome does the source give for C=CCOC(=O)C1=C[C@H](c2csc3ccccc23)C[C@H](OCc2ccc(CO)cc2)O1 here?
A: inactive

Q: Which outcome does the source give for Cc1cc(C)n(CC(=O)NNC(=O)CC(C)c2ccccc2)n1 (configuration not stated) here?
A: inactive

Q: O=c1c2cc(O)c(O)cc2oc2cc(O)c(C3OC(CO)C(O)C(O)C3O)c(O)c12 (configuration not stated) was tested. Which outcome did it give?
A: inactive

Q: Nc1nc(SCC(=O)N2CCCCC2)[nH]c(=O)c1NC(=O)c1cccs1 was tested. Which outcome did it give?
A: inactive

Q: How did the outcome turn out when O=C(/C=N/NC(=O)c1ccc(Cl)cc1Cl)c1ccccc1 was run?
A: inactive

Q: Cc1cnc(NC(=O)Cc2c[nH]c3ccccc23)s1 was tested. Which outcome did it give?
A: inactive

Reference: PubChem BioAssay AID504725 (Broad Institute, 2011)
